The source of these data is PubChem BioAssay (NCI).

Values joined by “and” are separate entries in the source; they are usually repeats but may differ in a detail not shown here. Identical values can stand only once. About 83,000 compounds went through this panel and 20% of them were active in at least one assay; those are over-represented in the sample as a whole.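 Results are percent growth after 48 hours of single-concentration exposure. 100 means growth as in untreated cells, lower positive values show inhibition; negative values down to -100 show cell death.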 Active and inactive are the calls of the source. How the source made its calls: active means growth percent below 10; inactive means the rest.

Among the test systems are SR leukemia; RPMI-8226 leukemia; OVCAR-8 ovarian; OVCAR-5 ovarian; OVCAR-4 ovarian; IGROV1 ovarian; OVCAR-3 ovarian; HS 578T breast; NCI/ADR-RES ovarian; SK-OV-3 ovarian.
Holding throughout (experiment): NCI-60 one-dose screen, 48 h (100 = growth as untreated, 0 = no growth, -100 = all killed)
What all share (settings): 10 µM unless noted

For the compound `Cc1ccc(C(=O)c2ccc(CC(=O)N=Nc3c(O)[nH]c4ccc(OC(F)(F)F)cc34)n2C)cc1`, the growth is 102% (inactive) in the test on SR leukemia; 102% (inactive) in the test with RPMI-8226 leukemia; 94% (inactive) in the test with OVCAR-8 ovarian; 100% (inactive) with OVCAR-5 ovarian; 118% (inactive) in the test on OVCAR-4 ovarian; 85.2% (inactive) with IGROV1 ovarian. Further, the growth with OVCAR-3 ovarian was 117% (inactive); in the test with HS 578T breast it was 94.5% (inactive); in the test on NCI/ADR-RES ovarian, 92.4% (inactive).

For the compound `O=C(Nc1cc(C(F)(F)F)cc(C(F)(F)F)c1)c1cc(Cl)ccc1O`, the growth in the test with SR leukemia is -8.27% (active); in the test with RPMI-8226 leukemia it was -31.5% (active) and -35.6% (active); in the test on OVCAR-8 ovarian it was -37.8% (active) and 3.24% (active); in the test with OVCAR-5 ovarian, 27.2% (inactive) and 23.1% (inactive); in the test with OVCAR-4 ovarian, 24.8% (inactive) and 20.3% (inactive); in the test on IGROV1 ovarian, 4.82% (active) and 9.9% (active). The growth with OVCAR-3 ovarian was 19.3% (inactive) and 2.52% (active); with HS 578T breast, -8.03% (active); with NCI/ADR-RES ovarian it was -1.25% (active) and 2.06% (active).

Take `C=CCNC(=O)Cc1c(-c2ccc(OC)cc2)oc2c(OC)c3c(c(OC)c12)OCO3`: the growth was 97.4% (inactive) with SR leukemia; 97.5% (inactive) in the test with RPMI-8226 leukemia; 95.9% (inactive) with OVCAR-8 ovarian; 101% (inactive) in the test on OVCAR-5 ovarian; 102% (inactive) in the test on OVCAR-4 ovarian; 82.3% (inactive) in the test with IGROV1 ovarian. Moreover, the results for the growth in the test with OVCAR-3 ovarian, in the test on HS 578T breast and in the test on NCI/ADR-RES ovarian were 118% (inactive), 103% (inactive) and 98.2% (inactive), respectively.

Turning to `Nc1c(C(=O)Nc2ccncc2)sc2nc3c(cc12)CCCCCCCC3`, the growth is -27.5% (active) in the test with SR leukemia; -49% (active) with RPMI-8226 leukemia; -90.6% (active) in the test with OVCAR-8 ovarian; -75.8% (active) in the test with OVCAR-5 ovarian; -84.6% (active) in the test on OVCAR-4 ovarian; -92.1% (active) in the test on SK-OV-3 ovarian. Further, the growth with IGROV1 ovarian is -73.7% (active); in the test on HS 578T breast it was -37.1% (active); in the test on NCI/ADR-RES ovarian, -64.8% (active).

`Cn1cc2c(=O)nc3c(-c4nc5ccccc5[nH]4)n[nH]n3c2n1`: the growth in the test on SR leukemia was 32.2% (inactive); in the test with RPMI-8226 leukemia, 50.6% (inactive); with OVCAR-8 ovarian, 70.9% (inactive); in the test on OVCAR-5 ovarian, 126% (inactive); in the test on OVCAR-4 ovarian it was 90.6% (inactive); in the test on IGROV1 ovarian, 91.8% (inactive). Moreover, the growth was 73.4% (inactive) with OVCAR-3 ovarian, 93.5% (inactive) in the test on HS 578T breast and 95.1% (inactive) in the test with NCI/ADR-RES ovarian.

On to `COc1nc(=O)n(C2C=CC(=O)O2)cc1F` (configuration not stated), for which the growth was -19.8% (active) with SR leukemia; 70.1% (inactive) with RPMI-8226 leukemia; 46% (inactive) in the test on OVCAR-8 ovarian; 129% (inactive) in the test on OVCAR-5 ovarian; 71.3% (inactive) in the test on OVCAR-4 ovarian; 98.7% (inactive) in the test with SK-OV-3 ovarian. For the same compound, the growth is 116% (inactive) in the test with IGROV1 ovarian, 94.4% (inactive) in the test on HS 578T breast and 111% (inactive) with NCI/ADR-RES ovarian.

`Cc1ccc(-c2nc3nc(-c4ccccc4)nc(N4CCCNCC4)c3o2)cc1`: the growth in the test with SR leukemia is -49.7% (active); in the test on RPMI-8226 leukemia it was -55% (active); in the test on OVCAR-8 ovarian, -48.4% (active); in the test with OVCAR-5 ovarian it was -32.4% (active); in the test with OVCAR-4 ovarian, -52.3% (active); with SK-OV-3 ovarian, 79.9% (inactive). Moreover, the figures for the growth with IGROV1 ovarian, with HS 578T breast and in the test with NCI/ADR-RES ovarian were -73.8% (active), -18.1% (active) and -29.8% (active), respectively.

For the compound `CCNC(=O)Nc1ncccc1OCc1ccc(F)cc1`, the growth in the test with SR leukemia is 105% (inactive); in the test on RPMI-8226 leukemia, 106% (inactive); in the test on OVCAR-8 ovarian, 109% (inactive); in the test on OVCAR-5 ovarian, 92.4% (inactive); with OVCAR-4 ovarian it was 96.4% (inactive); in the test with IGROV1 ovarian it was 102% (inactive). For the same compound, the values for the growth with OVCAR-3 ovarian, in the test on HS 578T breast and with NCI/ADR-RES ovarian were 102% (inactive), 112% (inactive) and 93.4% (inactive), respectively.

As to `COc1ccc2c(c1)CC[C@@H]1[C@@H]2CC[C@]2(C)C3C(=CCC4C(=O)N(c5ccccc5)C(=O)C43)C[C@@H]12` (some centres not stated), the growth was 99.1% (inactive) in the test with SR leukemia; 61.2% (inactive) with RPMI-8226 leukemia; 86.2% (inactive) with OVCAR-8 ovarian; 75.7% (inactive) with OVCAR-5 ovarian; 78.8% (inactive) in the test on OVCAR-4 ovarian; 103% (inactive) in the test on SK-OV-3 ovarian. In addition, the growth was 113% (inactive) in the test on IGROV1 ovarian, 97.6% (inactive) with HS 578T breast and 85.8% (inactive) in the test on NCI/ADR-RES ovarian.

Take `NNCCc1ccccc1`: the growth was 106% (inactive) and 104% (inactive) with SR leukemia; 95.3% (inactive) and 110% (inactive) in the test on RPMI-8226 leukemia; 116% (inactive) and 96.7% (inactive) in the test with OVCAR-8 ovarian; 93.1% (inactive) in the test on OVCAR-5 ovarian; 101% (inactive) and 96.9% (inactive) in the test with OVCAR-4 ovarian; 97.2% (inactive) in the test with IGROV1 ovarian. Further, the growth with OVCAR-3 ovarian is 122% (inactive) and 100% (inactive); with HS 578T breast, 116% (inactive) and 94.1% (inactive); in the test on NCI/ADR-RES ovarian, 104% (inactive) and 91.4% (inactive).

Turning to `CC[C@]12CN3CCc4c([nH]c5ccccc45)[C@@](C(=O)OC)(c4cc5c(cc4OC)N(C)[C@H]4[C@@](O)(C(=O)OC)[C@H](OC(C)=O)[C@]6(CC)C=CCN7CC[C@]54[C@@H]76)CC(C3)[C@H]1O2` (some centres not stated), the growth in the test on SR leukemia was 14.4% (inactive); with RPMI-8226 leukemia, 20.5% (inactive); with OVCAR-8 ovarian, 7.27% (active); with OVCAR-5 ovarian, 49% (inactive); in the test on OVCAR-4 ovarian, 28% (inactive); in the test with SK-OV-3 ovarian, 22.1% (inactive). The growth with OVCAR-3 ovarian is -60.4% (active); in the test with HS 578T breast, -25.1% (active); with NCI/ADR-RES ovarian, 82% (inactive).

For the compound `O=C(Cn1cc(CN2CCN(c3ccnc4cc(Cl)ccc34)CC2)nn1)Nc1cccc([N+](=O)[O-])c1`, the growth was 33% (inactive) with SR leukemia; 57.6% (inactive) in the test on RPMI-8226 leukemia; 74.7% (inactive) with OVCAR-8 ovarian; 96.4% (inactive) with OVCAR-5 ovarian; 92.4% (inactive) in the test with OVCAR-4 ovarian; -94.7% (active) in the test on IGROV1 ovarian. The growth was 87.9% (inactive) in the test with OVCAR-3 ovarian, 82.6% (inactive) in the test with HS 578T breast and 100% (inactive) in the test on NCI/ADR-RES ovarian.

For `[Cu+].[NH-][C@H]1C[N-]C(=O)[C@H]([C@H]2CCN=C(N)N2)[N-]C(=O)/C(=C\NC(N)=O)[N-]C(=O)[C@H](CNC(=O)C[C@@H](N)CCCN)[N-]C(=O)[C@H](CO)[N-]C1=O`, the growth in the test with SR leukemia is 96.1% (inactive); in the test with RPMI-8226 leukemia it was 103% (inactive); in the test with OVCAR-8 ovarian, 106% (inactive); in the test on OVCAR-5 ovarian, 113% (inactive); in the test on OVCAR-4 ovarian it was 99.9% (inactive); in the test on SK-OV-3 ovarian, 71.3% (inactive). The figures for the growth in the test with IGROV1 ovarian, in the test with HS 578T breast and in the test on NCI/ADR-RES ovarian were 109% (inactive), 97% (inactive) and 103% (inactive), respectively.
